# In the supplement of paper PMC10338343:
# ± gives the standard deviation.
# Tested on: MILI (PIWIL2) piRISC loaded with L1MC piRNA (26 nt)
# Test: pre-steady-state target cleavage rate (min^-1); guide: L1MC piRNA 5'p-UAACUAAAUACUAUGCAAGCUGUAGG; MIWI and MILI are mouse PIWI proteins and EfPiwi is from a freshwater sponge; tags in brackets are library labels; higher = faster piRNA-guided slicing of the target
# Procedure, shortened: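 Using HEPES–potassium acetate buffer at 33 °C, 1 nM active affinity-purified piRISC with a single synthetic guide was mixed with 0.1 nM transcribed, DNA-blocked target RNA library for 0–8 or 0–960 min, with or without 500 nM GTSF1 partner protein. Uncleaved targets were sequenced and normalised to depth and to weakly complementary targets, and three trials were pooled with k3 capped at 0.0001 min^-1. A burst-and-steady-state fit gave the pre-steady-state cleavage rate.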
# [1] = auxiliary factor: 500 nM mouse GTSF1
# [2] = auxiliary factor: none (no GTSF1)
Sequence,pre-steady-state target cleavage rate [1],pre-steady-state target cleavage rate [2]
UCCUGGAUGUGCUUGCAAAGUAUUUAGAUA,0.0284 ± 0.008,–
UCCUGGAUGUCGAUGCAUAGUAUAUAGUAA,0.063 ± 0.013,–
UCCUGGAUGUCCUUGCAUAGUAUUUUCAUA,0.0192 ± 0.0081,–
UCCUGGAUGUCGAACGUAUCUAAUUUAGUUA,–,< 0.0001
UCCUGGAUGUCCUUGCAUAGUUUAUAGUUA,0.0111 ± 0.006,–
UCCUGGAUGUCGAACGUUACUAUUAAGUUA,–,< 0.0001
UCCUCCUACAGCUUGCAUUCUAUUUAGAAA,0.0122 ± 0.0056,–
UCCUCCUACAGCUUGCAUACAAUUUAGUUA,0.00727 ± 0.0046,–
UCCUGGAUGUGCUUGCAUAGUAUUUUGAAA,0.00858 ± 0.0064,–
UCCUGGAUGAGCUUGCAUAGUAAUAAGUUA,0.202 ± 0.045,–
UCCUGGAUGUCGUUGGAAAGUAUUUAGUUA,< 0.0001,–
UCCUGGUACAGCUUGCAUAGUAAAUUCAAA,0.0147 ± 0.0074,–
UCCUGGAUGUCGAACGAUGAGUAUUUAGUUA,–,< 0.0001
UCCUGGAUGUCGAUUCAUAGUAUUUAGUUA,0.0157 ± 0.0044,–
UCCUGGAUGUCGAACCAUAGUAUUAUCAAA [g7:g15:cont:t1A],< 0.0001,–
UCCUGGAUGUCCUUGCAUAGUAUUAGUUA,0.0068 ± 0.004,–
UCCUGGAUCACCUUGCAUAGUAUUUUGUUA,0.11 ± 0.027,–
UCCUGGAUCAGCUUGCAUAGUAUUUACUAA,0.0285 ± 0.011,–
UCCUGGAUGUCGAUGCAUAGUUAAUAGUUA,–,0.00272 ± 0.0027
UCCUGGAUGUCGAUACAUAGUAUUUAGUUA,0.0231 ± 0.0046,–

Sequence,pre-steady-state target cleavage rate [1],pre-steady-state target cleavage rate [2]
UCCUGGAUGUGCUUGCAUAGUAUUUAGGUA,0.0373 ± 0.011,–
UCCUGGAUGAGCUUGCAUAGUAUUUUGAAA,0.0223 ± 0.0096,–
UCCUGGAUGUCGUUGGAUAGUAUUUAGUUA,0.0108 ± 0.0042,–
UCCUGGAACAGCUUGCAUAGUUUAUAGUUA,0.029 ± 0.0097,–
UCCUGGAUGUCGAUGCAUAGAAUUUAGUUA,0.0057 ± 0.0026,–
UCCUGGAUGAGCUUGCAUAGUAUUAGUUA,0.0846 ± 0.015,–
UCCUGGAUGUCGAACGAGUAGUAUUUAGUUA,–,< 0.0001
UCCUGGAUGUGCUUGGUUAGUAUUUAGAAA,0.00692 ± 0.0045,–
UCCUGCAACAGCUUGCAUAGUAUUUAGAAA,0.138 ± 0.026,–
UCCUGGAUGUCGAACCAUAGUAUUUAGCUUA,< 0.0001,–
UCCUGGAUGUCCUUGCAUAGUAUUAAGUAA,0.0433 ± 0.013,–
UCCUGCUACAGCUUGCAUAGUAUAUACUUA,0.0361 ± 0.011,–
UCCUGCUUGUGCUUGCAUAGUAUUUUCAAA,0.00521 ± 0.0042,–
UCCUGGAUGUCGAACCAUAGAAUUUAGUUA,< 0.0001,–
UCCUGGAUGUGCUUGCAAAGUAUUUAGAAA,0.0118 ± 0.0048,–
UCCUGGAUCAGCUUGGUUAGUAUUUAGAAA,0.0485 ± 0.016,–
UCCUGGAUCAGCUUGCAUAGUAUUAUGUAA,0.00562 ± 0.0035,–
UCCUGGAUGUCGAACCAUAGUUUUUUGUUA,< 0.0001,–
UCCUGGAACAGCUUCCAUAGUAUUUAGUUA,0.0612 ± 0.017,–
UCCUGGAUGUGCUUGCAUAGUUUUUUGUUA,0.0102 ± 0.0056,–

Sequence,pre-steady-state target cleavage rate [1],pre-steady-state target cleavage rate [2]
UCCUGGAUGAGCUUGCUAUCAUAAAUCAAA [g15:g21:cont:t1A],–,< 0.0001
UCCUGGUACAGCAAGCAUAGUAUUUAGAAA,0.104 ± 0.031,–
UCCUGGUACAGCUUGGUAAGUAUUUAGAAA,0.0185 ± 0.0092,–
UCCUGGAUGAGCUUGCAAAGUAUUUACAAA,0.00757 ± 0.0048,–
UCCUGGAUGAGCUAGCAUAGUAUUUACUUA,0.169 ± 0.042,–
UCCUGGAUGUCGAAACAUAGUAUUUAGUUA,0.0131 ± 0.004,–
UCCUGGAUGUCCUUGCAUAGUAUUUAGUGUA,0.0384 ± 0.012,–
UCCUGCUACAGCUUGCAAAGUAUUUACUUA,0.0653 ± 0.0078,–
UCCUGGAACAGCUUGGAUACUAUUUAGUUA,0.0744 ± 0.017,–
UCCUGGAUGUCCUUGCAAUGUAUUUAGUAA,0.0086 ± 0.0045,–
UCCUGGAUCAGCUUGCAUUCUAUUUACAAA,–,< 0.0001
UCCUGGAUGUGCUUGCAUAGUAUUAAGUAA,0.015 ± 0.0059,–
UCCUGGAUGACCUUGCAUAGUAUUUAGAAA,0.133 ± 0.038,–
UCCUGGAACAGCUUGCAUAGUUUUAGUUA,0.0123 ± 0.0053,–
UCCUGCUACAGCUUGCAUAGUUAUUUCAAA,0.0109 ± 0.0051,–
UCCUGGAUGUGCUUGCAUAGUAUUAAGAAA,0.00586 ± 0.0036,–
UCCUGCUACAGCUACGAUAGUAUUUAGUAA,0.185 ± 0.035,–
UCCUGGAUGAGCUUGCAUAGUUUAUAGUUA,0.0127 ± 0.0052,–
UCCUGGAACAGCUUGCAAUCUAUUUAGUAA,0.025 ± 0.0099,–
UCCUGGAUGAGCUUGCAUAGUAUAAUGAAA,0.00735 ± 0.0041,–
